In the library only some 4.1% were active in any assay of this set; here they are far more common.
CHT PAM – human CHT allosteric activation; B-score at 10 µM; hit rate 0.49% among 310,000; CHT-expressing cells, membrane potential dye, choline EC20; active compounds read high; LV-AA mutant CHT in HEK293 cells; Q9GZV3;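 active = initial fluorescence not abnormally high and integrated response B-score, plate-corrected, over 3 SD above library mean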
Target sequence (Q9GZV3 whole entry, looked up): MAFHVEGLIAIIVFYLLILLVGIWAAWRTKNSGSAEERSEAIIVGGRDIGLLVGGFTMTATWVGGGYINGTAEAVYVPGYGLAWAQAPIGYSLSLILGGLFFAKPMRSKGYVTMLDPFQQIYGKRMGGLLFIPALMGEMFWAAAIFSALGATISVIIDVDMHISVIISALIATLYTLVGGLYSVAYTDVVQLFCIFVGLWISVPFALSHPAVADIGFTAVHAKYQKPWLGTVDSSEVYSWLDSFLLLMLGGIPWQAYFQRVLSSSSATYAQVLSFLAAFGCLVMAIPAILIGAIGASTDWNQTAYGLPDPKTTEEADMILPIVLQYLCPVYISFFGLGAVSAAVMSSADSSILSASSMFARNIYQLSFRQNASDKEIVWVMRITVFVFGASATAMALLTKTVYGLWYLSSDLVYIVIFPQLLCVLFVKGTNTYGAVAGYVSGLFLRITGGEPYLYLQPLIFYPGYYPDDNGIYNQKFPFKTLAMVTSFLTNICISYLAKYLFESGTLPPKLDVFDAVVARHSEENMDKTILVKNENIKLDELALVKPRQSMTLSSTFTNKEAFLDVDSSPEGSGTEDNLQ
MEKK2wt PB1 HTS – raises or lowers MEK5 binding to wildtype human MEKK2 PB1 domain. AID 1531. binding response (% of control), % at 10 µM. hit rate 1.1% among 290,000. Q9Y2U5. bead flow cytometry, Alexa488-MEK5 binding to MEKK2 WT; actives lie on both sides; in the data active = binding response below about 67% or above about 130%
MEKK3 PB1 HTS – modulators (inhibitors or enhancers) of MEK5 binding to human MEKK3 PB1 domain; hit rate 1.4% among 290,000; binding response (% of control), % at 10 µM; bead-based flow cytometry, Alexa488-MEK5 binding to MEKK3; actives lie on both sides; 0 = blocked by unlabeled MEK5, 100 = vehicle; Q99759; AID 1529;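 active = binding response more than 3 SD above or below the average of its plate-row segment, actives on both sides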;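 note: Alexa488 bead fluorescence after subtracting the streptavidin-only scavenger bead signal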
SUMO Mot1 rescue – SUMOylation pathway inhibition by Mot1-301 growth rescue | S. cerevisiae Mot1-301 growth rescue, ATP luminescence, 38.5C; percent above DMSO median, 100 means doubled | hit rate 1% among 320,000 | growth rescue, % at 18.8 µM;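 active = every valid replicate shows activation above 250% relative to neutral control wells; inactive = the rest, any valid replicate at or below 250%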;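 note: OY570 slx delta 5 strain wells were the positive control but not used for scaling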
MEKK2mut PB1 HTS – signal of MEK5 binding to mutant human MEKK2 PB1 domain; percent response, % at 10 µM; hit rate 0.35% among 290,000; bead flow cytometry, Alexa488-MEK5 binding to MEKK2 mutant; in the data active = percent response above about 24%, passing the limit was not always enough
CHT inh – human CHT choline transport inhibition; CHT-expressing cells, membrane potential dye, choline response; active compounds read low; hit rate 0.86% among 310,000; Q9GZV3; B-score at 10 µM; AID 488975;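 active = B-score over 3 SD under the library average, and starting fluorescence ratio not unusually high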;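 note: choline stimulus applied at its EC90 after an EC20 pre-addition; B-score computed on integrated fluorescence ratio after choline addition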
Starred values were filed as active, the others as inactive; [ ] = another dose, or the depositor's remark.

Results for CC(C)CN1C(=O)/C(=C/c2c(N3CCc4ccccc4C3)nc3ccccn3c2=O)SC1=S ?
MEKK3 PB1 HTS: 22*[inhibitor]; MEKK2mut PB1 HTS: 77*

How did COc1ccc(Nc2nnc(SCc3cc([N+](=O)[O-])cc4c3OCOC4)s2)cc1 do in these assays?
CHT PAM: inactive; MEKK2wt PB1 HTS: 99; MEKK3 PB1 HTS: 104; SUMO Mot1 rescue: -14; MEKK2mut PB1 HTS: 7; CHT inh: inactive

Results for CC(=O)c1cccc(NC(=O)CSc2nnc(-c3ccncc3)o2)c1 ?
SUMO Mot1 rescue: -8

Results for CC(NC(=O)c1cc(-c2ccccn2)nc2ccc(Cl)cc12)C1CCCO1 (centres undefined) ?
CHT PAM: inactive; MEKK2wt PB1 HTS: 98; MEKK3 PB1 HTS: 101; SUMO Mot1 rescue: 103; MEKK2mut PB1 HTS: -4; CHT inh: inactive

How did Clc1cnc(Nc2cccnc2)c(Cl)c1 do in these assays?
CHT PAM: inactive; MEKK2wt PB1 HTS: 105; MEKK3 PB1 HTS: 105; SUMO Mot1 rescue: -4; MEKK2mut PB1 HTS: 10; CHT inh: inactive

What do the screens show for `N#CCCn1nc(Cc2cccc3ccccc23)c(C#N)c1N`?
CHT PAM: inactive; MEKK2wt PB1 HTS: 101; MEKK3 PB1 HTS: 103; SUMO Mot1 rescue: 331*; MEKK2mut PB1 HTS: -4; CHT inh: inactive

Results for O=c1nccc(N/N=C/c2ccccc2O)[nH]1 ?
CHT PAM: inactive; MEKK2wt PB1 HTS: 100; MEKK3 PB1 HTS: 101; SUMO Mot1 rescue: -17; MEKK2mut PB1 HTS: 3; CHT inh: inactive

What do the screens show for `O=S(=O)(c1ccccc1)c1nnn2c1nc(NC1CCN(Cc3ccccc3)CC1)c1cc(Cl)ccc12`?
CHT PAM: inactive; MEKK2wt PB1 HTS: 138*; MEKK3 PB1 HTS: 106; SUMO Mot1 rescue: -5; MEKK2mut PB1 HTS: 33*; CHT inh: inactive

How did O=C(O)Cn1nc(-c2ccccc2)c2ccccc2c1=O do in these assays?
CHT PAM: inactive; MEKK2wt PB1 HTS: 97; MEKK3 PB1 HTS: 100; SUMO Mot1 rescue: -7; MEKK2mut PB1 HTS: -1; CHT inh: inactive

How did CC(OC(=O)c1ccc(Cl)nc1)C(=O)N1CCc2ccccc21 (centres undefined) do in these assays?
CHT PAM: inactive; SUMO Mot1 rescue: -34; CHT inh: inactive

What do the screens show for `Cc1ccc(S(=O)(=O)N2[C@@H](c3ccc(C(C)(C)C)cc3)C(C(=O)O)=CC[C@H]2c2ccc(C(C)C)cc2)cc1`?
SUMO Mot1 rescue: 176

How did O=C(NC(=S)Nc1ccccc1Cl)c1ccco1 do in these assays?
CHT PAM: inactive; MEKK2wt PB1 HTS: 97; MEKK3 PB1 HTS: 100; SUMO Mot1 rescue: 355*; MEKK2mut PB1 HTS: -8; CHT inh: inactive

What do the screens show for `CN(c1ccccc1)S(=O)(=O)c1ccc2c(c1)oc(=O)n2C`?
CHT PAM: inactive; MEKK2wt PB1 HTS: 101; MEKK3 PB1 HTS: 103; SUMO Mot1 rescue: -15; MEKK2mut PB1 HTS: 8; CHT inh: inactive

What do the screens show for `CCc1ccc(Nc2oc(C)cc(=O)c2C(C)=O)cc1`?
CHT PAM: inactive; MEKK2wt PB1 HTS: 107; MEKK3 PB1 HTS: 106; SUMO Mot1 rescue: -5; MEKK2mut PB1 HTS: 5; CHT inh: inactive

Results for CCn1nc(C)cc1C(=O)N1CCc2c([nH]c3ccccc23)C1c1cc(F)ccc1F (centres undefined) ?
CHT PAM: inactive; MEKK2wt PB1 HTS: 94; MEKK3 PB1 HTS: 100; SUMO Mot1 rescue: 479*; MEKK2mut PB1 HTS: -4; CHT inh: inactive

How did CCC(C)CCN1C(N(C)C)=NC[C@@H]1C (some centres undefined) do in these assays?
CHT PAM: inactive; SUMO Mot1 rescue: 318*; CHT inh: inactive

Results for CC(NC(=O)C(=O)NCCCn1ccnc1)c1ccccc1 (centres undefined) ?
CHT PAM: inactive; MEKK2wt PB1 HTS: 90; MEKK3 PB1 HTS: 94; SUMO Mot1 rescue: 320*; MEKK2mut PB1 HTS: -6; CHT inh: inactive

What do the screens show for `CS(=O)(=O)N(CC(=O)N1CCCC1)c1ccc(Cl)cc1`?
CHT PAM: inactive; MEKK2wt PB1 HTS: 106; MEKK3 PB1 HTS: 105; SUMO Mot1 rescue: 3; MEKK2mut PB1 HTS: 2; CHT inh: inactive

What do the screens show for `CCOC(=O)C(=NCCCN1CCOCC1)NNc1cccc(C(F)(F)F)c1`?
CHT PAM: inactive; MEKK2wt PB1 HTS: 97; MEKK3 PB1 HTS: 85; SUMO Mot1 rescue: 324*; MEKK2mut PB1 HTS: -6; CHT inh: inactive

Results for Oc1ccc(-c2ccccc2)cc1CN1CCCCCC1 ?
CHT PAM: inactive; MEKK2wt PB1 HTS: 110; MEKK3 PB1 HTS: 102; SUMO Mot1 rescue: 341*; MEKK2mut PB1 HTS: 6; CHT inh: inactive

How did COc1cc(NC(=O)COC(=O)c2cnccn2)c(C)cc1[N+](=O)[O-] do in these assays?
CHT PAM: inactive; MEKK2wt PB1 HTS: 87; MEKK3 PB1 HTS: 86; SUMO Mot1 rescue: 165; MEKK2mut PB1 HTS: -17; CHT inh: inactive

What do the screens show for `Cc1sc2ncnc(N3CCC(C(=O)Nc4nc(-c5cccs5)cs4)CC3)c2c1C`?
CHT PAM: inactive; SUMO Mot1 rescue: 22; CHT inh: inactive

How did Cc1[nH]c2ccccc2c1/C=C/C(=O)c1ccccc1 do in these assays?
CHT PAM: inactive; MEKK2wt PB1 HTS: 16*; MEKK3 PB1 HTS: 150*; SUMO Mot1 rescue: -20; MEKK2mut PB1 HTS: 180*; CHT inh: inactive

How did COc1cccc(CNS(=O)(=O)c2ccc3c(c2)CCN3C(=O)C2CC2)c1 do in these assays?
CHT PAM: inactive; MEKK2wt PB1 HTS: 99; MEKK3 PB1 HTS: 102; MEKK2mut PB1 HTS: 2; CHT inh: inactive

What do the screens show for `COc1cccc(-c2nc(-c3ccccc3)c(-c3ccccc3)[nH]2)c1OCC(=O)O`?
CHT PAM: inactive; MEKK2wt PB1 HTS: 101; MEKK3 PB1 HTS: 98; SUMO Mot1 rescue: -21; MEKK2mut PB1 HTS: 4; CHT inh: -6.6*

What do the screens show for `COc1ccc(CC(=O)OCC(=O)c2ccc(F)cc2)cc1`?
SUMO Mot1 rescue: 57

Screening data: PubChem, several laboratories
